The structures appear in SMILES notation. The list shows a part of the results. The source made the active and inactive calls.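 How the source made its calls: active means average inhibition across triplicates above the hit cutoff set in the primary screen (cut at about 32% in these data); inactive means the rest.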

The target of the experiment is Female germline-specific tumor suppressor gld-1 (Caenorhabditis elegans) (UniProt Q17339). Description: C. elegans GLD-1 RNA interaction blockers – biochemical, fluorescence polarization, triplicate, confirmation (AID 2459).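 Further: 0% = GLD-1 with RNA probe and DMSO and 100% = wells lacking GLD-1.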 To be noted: GLD-1/FL-TGE RNA fluorescence polarization, at 5.96 µM, stronger effect = higher value.
Female germline-specific tumor suppressor gld-1 (Caenorhabditis elegans), sequence (Q17339 whole entry, looked up): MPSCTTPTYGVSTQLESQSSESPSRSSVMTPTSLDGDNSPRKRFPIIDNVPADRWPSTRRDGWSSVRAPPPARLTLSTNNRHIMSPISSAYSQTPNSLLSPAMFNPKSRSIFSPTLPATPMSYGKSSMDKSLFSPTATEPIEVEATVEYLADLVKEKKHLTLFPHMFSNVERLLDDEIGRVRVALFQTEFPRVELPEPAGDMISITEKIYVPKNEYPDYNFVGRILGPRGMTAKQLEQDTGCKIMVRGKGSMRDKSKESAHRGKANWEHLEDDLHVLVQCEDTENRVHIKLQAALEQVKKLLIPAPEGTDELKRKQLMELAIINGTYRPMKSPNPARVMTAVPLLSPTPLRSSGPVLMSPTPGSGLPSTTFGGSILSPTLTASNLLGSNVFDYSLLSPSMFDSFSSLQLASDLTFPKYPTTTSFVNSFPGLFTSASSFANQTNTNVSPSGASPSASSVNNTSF
With `COCCOC(=O)c1sc(=S)n(CCOC)c1N`, the inhibition (as a rule, the drop in the measured response relative to a control, in per cent) was 47.7% (active).

Take `O=c1[nH]c(=O)c2nc3ccccc3nc2[nH]1`: the inhibition is 101% (active).

As for `COc1cc([C@H](Cc2ccccc2)NC(C)=O)oc(=O)c1`, the inhibition was 25.8% (inactive).

Consider `CCOc1cc(C2C(C(=O)OC)=CN(C3CCCC3)C=C2C(=O)OC)cc(Br)c1O`, for which the inhibition is 31.8% (active).

`CCOc1ccc2nc(N3CCCN(C(=O)Nc4ccccc4C)CC3)c(C#N)cc2c1`: the inhibition is 52.2% (active).

Take `O=C1c2ccccc2C(=O)c2c1cccc2N1CCN(CCO)CC1`: the inhibition was 16.5% (inactive).

Consider `Cc1cc2ccccc2n1CCC(=O)O`, for which the inhibition was 10.1% (inactive).

As for `CCCN(CC(=O)Nc1ccccc1OC)C(=O)CCC(=O)c1ccc(F)cc1`, the inhibition is -0.97% (inactive).

On to `Cc1ccc(/C=N/NC(=O)COc2ccccc2-c2ccccc2)cc1`, for which the inhibition was -5.49% (inactive).

Consider `Oc1ccc2ccccc2c1N=Nc1nccs1`, for which the inhibition is 8.17% (inactive).

On to `CC1CC(C)CN(S(=O)(=O)c2cccc(C(=O)N3C(=O)c4cccc(N)c4C3=O)c2)C1` (stereo not given), for which the inhibition is 1.78% (inactive).

Turning to `CNC(=S)NNC(=O)c1oc2nc(-c3ccccc3)cc(-c3ccco3)c2c1N`, the inhibition was -4.28% (inactive).

As for `O=c1[nH]cccc1-c1nc2ccccc2n1Cc1ccc(Cl)cc1`, the inhibition was -6.98% (inactive).

`COC(=O)CCCC1=CC2=CC(=O)C(C)(OC(=O)c3cccs3)C(=O)C2=CN1c1cccc(C#N)c1` (stereo not given): the inhibition was 8.48% (inactive).

With `COC(=O)c1sc(NC(=S)NC(=O)c2ccc(C)cc2)nc1C`, the inhibition is -1.92% (inactive).

Source of the values: PubChem BioAssay AID2459 (The Scripps Research Institute Molecular Screening Center, 2010).
